This is an account of results in PubChem BioAssay.

Active and inactive are the calls of the source. Unless noted, how the calls were made is not given here.

Experiment [1] has as its system Wnt5a (protein binding on small-molecule microarray). Nature of the experiment: small molecules binding Wnt5a protein – biophysical, small-molecule microarray, 635/667 nm fluorescence, primary screen (AID 1142).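 Further: fluorescence read at 667 nm with signal to noise per printed feature.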 Conditions: 635 nm fluorescence, higher = more signal.
Experiment [2] in a line: ATP-based viability of Huh7 replicon cells – cell-based, CellTiter-Glo luminescence, basal, 48 h, cytotoxicity control for HCV replication inhibitor project, primary screen (AID 1143).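 Further: Huh7 hepatoma cells carrying a hepatitis C replication reporter with no stimulus; test concentration not given here.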 Particulars: higher = more signal, called active from +8 up or from −8 down. (In general: Replicon systems follow genome replication, usually without infectious particles.)
The nature of experiment [3]: Pseudomonas biofilm growth suppression – PAO1 strain, BacTiter-Glo luminescence, LB-PBS, primary screen (AID 1144). Conditions: P. aeruginosa PAO1 biofilm, 12 h, higher = more signal.
The nature of experiment [4]: basal CRE-LacZ reporter activity in PC12 – cell-based, unstimulated, primary screen (AID 1145). Particulars: no forskolin, luminescence, 4.5 h, higher = more signal, called active from +8 up or from −8 down.
The nature of experiment [5]: forskolin-driven CRE-LacZ activity in PC12 – cell-based, CRE-LacZ reporter, forskolin-stimulated, primary screen (AID 1146).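 Further: PC12 cells with 6xCRE LacZ reporter stimulated by forskolin 10 µM; beta-galactosidase reporter signal reflecting CREB driven transcription.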 Conditions: luminescence, 4.5 h, higher = more signal, called active from +8 up or from −8 down.
Experiment [6] has as its target Streptavidin (Streptomyces avidinii) (UniProt P22629). Put plainly: compounds binding control protein streptavidin – biophysical, small-molecule microarray, 635/667 nm fluorescence, artefact control for SMM compound annotation, primary screen (AID 1147).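 Further: signal reflects streptavidin binding to arrayed compounds as a control protein.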 Particulars: higher = more signal.
The nature of experiment [7]: probe aInhba binding on compound microarray – biochemical, small-molecule microarray, 635/667 nm fluorescence, primary screen (AID 1148).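 Further: score merges 667nm spot fluorescence with signal-to-noise for antibody binding to printed compounds.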 Conditions: higher = more signal.
Experiment [8] has as its target Torsin-1A (Homo sapiens) (UniProt O14656). Nature of the experiment: TOR1A wild-type binding on microarray – cell lysate, small-molecule microarray, lysate, 635/667 nm, primary screen (AID 1149). Particulars: COS7 hTOR1A-WT lysate, 635 nm fluorescence, higher = more signal.
The target is the same in experiment [9]. Put plainly: torsin A mutant lysate binding on microarrays – cell lysate, small-molecule microarray, COS7 lysate, 635/667 nm fluorescence, primary screen (AID 1150).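 Further: score pools 667 nm emission and signal to noise measuring lysate protein binding.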 Conditions: COS7 hTOR1A mutant lysate, 635 nm fluorescence, higher = more signal.
Experiment [10] deals with Sonic hedgehog protein (Shh). Put plainly: Sonic hedgehog microarray binding compounds – biochemical, small-molecule microarray, 635/667 nm fluorescence, primary screen (AID 1151).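 Further: Shh protein binding to compounds spotted on small-molecule microarray slides; score combines spot fluorescence intensity with signal-to-noise across triplicate slides.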 Particulars: 635 nm fluorescence, higher = more signal.
The nature of experiment [11]: optical density shifts of acrAB sulA E. coli – strain DRC41, OD650, 48 h, E. coli filamentation inducer project, primary screen (AID 1152).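 Further: E. coli MC1000 strain DRC41 lacking acrAB efflux pump and sulA.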 Particulars: higher = more signal, called active from +8 up or from −8 down.
The nature of experiment [12]: probe aLefty1 binding on compound microarray – biochemical, small-molecule microarray, 635/667 nm fluorescence, primary screen (AID 1153).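 Further: score merges spot fluorescence with signal-to-noise ratio from the scanned slide images.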 Conditions: higher = more signal.
Experiment [13] can be described thus: plasmodial surface anion channel blockers, osmotic lysis – cell-based, P. falciparum Indochina, OD700, 1 h, primary screen (AID 1154). Particulars: P. falciparum Indochina infected RBC osmotic lysis, higher = more signal, called active from +8 up or from −8 down.
A short description of experiment [14]: plasmodial surface anion channel blockers, osmotic lysis – cell-based, P. falciparum Indochina, OD700, 2 h, primary screen (AID 1155).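 Further: lysis reports solute entry through the parasite surface anion channel PSAC.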 Particulars: P. falciparum Indochina infected erythrocytes, higher = more signal, called active from +8 up or from −8 down.
Experiment [15] in a line: changes in parasitized red cell lysis, either direction – P. falciparum Indochina, OD700, 3 h, PSAC antagonist project, primary screen (AID 1156). Particulars: P. falciparum-infected erythrocytes, osmotic lysis, higher = more signal, called active from +8 up or from −8 down.
Experiment [16] is described as follows: plasmodial surface anion channel blockers, osmotic lysis – cell-based, P. falciparum Indochina, OD700, 18 h, primary screen (AID 1157). Conditions: P. falciparum Indochina infected erythrocytes, osmotic lysis OD700, 18 h; higher = more signal, called active from +8 up or from −8 down.
Experiment [17] is described as follows: S6 kinase pathway phospho-S6 level changes – cell-based, A549, cytoblot, luminescence, serum-stimulated, primary screen (AID 1158).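 Further: serum-stimulated A549 lung adenocarcinoma cells; signal is phosphorylated S6 detected by cytoblot immunostaining with HRP secondary.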 Conditions: 5 h, higher = more signal.
The target of experiment [18] is NADPH oxidase 2 (Homo sapiens) (UniProt P04839). Put plainly: compounds shifting NOX2 Amplex Red fluorescence – cell-based, HEK293-NOX2, PMA-stimulated, NOX inhibitor project, primary screen (AID 1159). Further: test concentration not given here. Particulars: 45 min, higher = more signal, called active from +8 up or from −8 down.
Sequence of NADPH oxidase 2 (Homo sapiens) (P04839 whole entry, looked up): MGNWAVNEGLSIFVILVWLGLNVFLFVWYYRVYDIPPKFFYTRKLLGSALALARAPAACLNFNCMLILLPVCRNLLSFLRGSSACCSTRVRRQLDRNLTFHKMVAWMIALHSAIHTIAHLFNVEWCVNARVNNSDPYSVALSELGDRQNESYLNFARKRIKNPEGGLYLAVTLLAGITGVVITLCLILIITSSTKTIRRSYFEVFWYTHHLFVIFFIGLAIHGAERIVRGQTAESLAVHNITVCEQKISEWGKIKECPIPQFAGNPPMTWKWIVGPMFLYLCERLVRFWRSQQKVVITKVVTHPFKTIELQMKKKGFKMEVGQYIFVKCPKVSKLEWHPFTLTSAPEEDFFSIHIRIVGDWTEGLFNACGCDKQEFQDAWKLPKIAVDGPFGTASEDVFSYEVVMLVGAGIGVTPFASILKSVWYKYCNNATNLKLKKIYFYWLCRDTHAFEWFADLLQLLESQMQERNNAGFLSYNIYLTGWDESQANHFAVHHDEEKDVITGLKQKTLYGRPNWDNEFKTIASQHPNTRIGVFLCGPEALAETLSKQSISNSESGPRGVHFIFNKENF
For experiment [19], the target named is NADPH oxidase 4 (Homo sapiens) (UniProt Q9NPH5). Put plainly: compounds shifting NOX4 Amplex Red fluorescence – cell-based, HEK293-NOX4, tetracycline-induced, NOX inhibitor project, primary screen (AID 1160). Conditions: HEK293-NOX4, Amplex Red H2O2 fluorescence, 45 min; higher = more signal, called active from +8 up or from −8 down.
Sequence of NADPH oxidase 4 (Homo sapiens) (Q9NPH5 whole entry, looked up): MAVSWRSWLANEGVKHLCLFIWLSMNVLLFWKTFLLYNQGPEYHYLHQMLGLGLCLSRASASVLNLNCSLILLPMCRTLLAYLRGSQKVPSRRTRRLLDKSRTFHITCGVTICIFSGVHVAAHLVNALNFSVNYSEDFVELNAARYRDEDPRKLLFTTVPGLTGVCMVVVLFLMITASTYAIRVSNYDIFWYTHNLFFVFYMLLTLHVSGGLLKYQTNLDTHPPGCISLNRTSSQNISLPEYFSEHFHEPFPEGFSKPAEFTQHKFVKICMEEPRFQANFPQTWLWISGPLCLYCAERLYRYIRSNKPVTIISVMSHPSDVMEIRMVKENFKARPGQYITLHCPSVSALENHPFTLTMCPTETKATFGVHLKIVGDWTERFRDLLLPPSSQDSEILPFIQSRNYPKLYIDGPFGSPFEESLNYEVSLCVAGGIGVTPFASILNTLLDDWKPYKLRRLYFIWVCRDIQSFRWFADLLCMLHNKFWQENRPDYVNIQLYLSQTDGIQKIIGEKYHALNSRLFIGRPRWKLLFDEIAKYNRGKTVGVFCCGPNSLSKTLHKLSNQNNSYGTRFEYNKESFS
Experiment [20] deals with NADPH oxidase 5 (Homo sapiens) (UniProt Q96PH1). Put plainly: compounds shifting NOX5 Amplex Red fluorescence – cell-based, HEK293-NOX5, NOX inhibitor project, primary screen (AID 1161). Particulars: HEK293-NOX5, ionomycin, 45 min, higher = more signal.
Sequence of NADPH oxidase 5 (Homo sapiens) (Q96PH1 whole entry, looked up): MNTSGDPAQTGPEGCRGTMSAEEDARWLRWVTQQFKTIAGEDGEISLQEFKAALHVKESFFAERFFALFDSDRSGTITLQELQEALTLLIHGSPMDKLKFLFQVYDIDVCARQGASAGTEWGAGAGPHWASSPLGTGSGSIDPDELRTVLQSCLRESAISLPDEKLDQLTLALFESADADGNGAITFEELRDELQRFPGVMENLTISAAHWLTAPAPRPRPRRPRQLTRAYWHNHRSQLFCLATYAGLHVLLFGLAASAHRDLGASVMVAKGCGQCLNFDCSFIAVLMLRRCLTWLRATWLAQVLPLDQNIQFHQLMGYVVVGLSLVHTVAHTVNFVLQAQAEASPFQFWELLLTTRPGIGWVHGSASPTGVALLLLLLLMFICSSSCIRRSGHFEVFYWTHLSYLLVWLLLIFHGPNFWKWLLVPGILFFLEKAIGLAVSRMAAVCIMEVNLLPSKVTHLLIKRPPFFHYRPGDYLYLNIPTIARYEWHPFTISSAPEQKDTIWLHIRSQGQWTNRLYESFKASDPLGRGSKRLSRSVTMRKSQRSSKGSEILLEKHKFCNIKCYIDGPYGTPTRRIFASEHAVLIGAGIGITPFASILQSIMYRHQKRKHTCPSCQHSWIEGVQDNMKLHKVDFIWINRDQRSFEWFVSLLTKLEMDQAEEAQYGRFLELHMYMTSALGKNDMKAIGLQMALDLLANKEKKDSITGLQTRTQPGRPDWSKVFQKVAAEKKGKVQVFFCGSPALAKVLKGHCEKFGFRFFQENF

Sequence of Streptavidin (Streptomyces avidinii) (P22629 whole entry, looked up): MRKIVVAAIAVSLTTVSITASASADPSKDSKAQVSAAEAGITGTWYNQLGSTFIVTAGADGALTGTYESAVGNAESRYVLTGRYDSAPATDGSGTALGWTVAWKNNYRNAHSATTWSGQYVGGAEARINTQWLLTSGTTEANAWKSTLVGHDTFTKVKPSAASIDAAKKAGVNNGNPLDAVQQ
Sequence of Torsin-1A (Homo sapiens) (O14656 whole entry, looked up): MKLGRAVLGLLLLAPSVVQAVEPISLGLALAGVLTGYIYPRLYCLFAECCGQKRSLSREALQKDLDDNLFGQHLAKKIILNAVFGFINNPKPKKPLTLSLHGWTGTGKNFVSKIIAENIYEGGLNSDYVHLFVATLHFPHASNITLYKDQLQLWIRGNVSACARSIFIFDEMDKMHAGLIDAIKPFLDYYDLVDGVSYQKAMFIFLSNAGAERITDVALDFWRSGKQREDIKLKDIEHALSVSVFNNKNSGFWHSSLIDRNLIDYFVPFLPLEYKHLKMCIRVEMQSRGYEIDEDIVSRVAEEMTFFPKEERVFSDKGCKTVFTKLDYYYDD

Take `COC(=O)C(CC#Cc1ccc2c(c1)[C@]1(C(=O)N2)[C@H](C(=O)NC[C@H](O)c2ccccc2)[C@H]2C(=O)O[C@H](c3ccccc3)[C@H](c3ccccc3)N2[C@@H]1c1ccc(O)cc1)C(=O)OC`: the composite z-score in experiment [1] is -0.174; in [6] it was -0.765; in experiment [7], -0.0736; in the experiment with Torsin-1A (Homo sapiens) [8], -0.93; with Torsin-1A (Homo sapiens) [9], -0.62; in experiment [10], 0.21. The compound also gave a composite z-score in [12] of -0.445. Moreover, the z-score was -0.187 (inactive) in experiment [2]; 1.07 (inactive) in experiment [3]; 0.488 (inactive) in experiment [4]; -0.517 (inactive) in experiment [5]; -1.21 (inactive) in [11]; 1.44 (inactive) in [13]. Moreover, the z-score was 0.21 (inactive) in [14]; -0.506 (inactive) in [15]; -0.0801 (inactive) in experiment [16]; -0.0784 in [17]; 1.4 (inactive) in [18]; 0.691 (inactive) in [19]. Moreover, in experiment [20], the z-score was determined as 1.33.

With `CCCCN1CC=CC23O[C@@H]4C=CCCOC(=O)C4[C@H]2C(=O)N(CCO)[C@@H]3C1=O` (stereo not given in full), the composite z-score in [1] is -0.213; in experiment [6], -0.434; in [7], -0.0405; in the experiment with Torsin-1A (Homo sapiens) [8] it was -0.856; in the experiment with Torsin-1A (Homo sapiens) [9] it was -0.508; in [10], 1.71. In [12], this compound registered a composite z-score of -0.239. The z-score in [2] is 0.142 (inactive); in experiment [3] it was -0.892 (inactive); in [4], -1.45 (inactive); in [5] it was -0.34 (inactive); in [11] it was 0.634 (inactive); in experiment [13], 0.506 (inactive). Further, the z-score in [14] is 0.303 (inactive); in [15], 1.21 (inactive); in experiment [16], 0.211 (inactive); in [17] it was -0.357; in experiment [18] it was 1.09 (inactive); in experiment [19] it was 0.519 (inactive). Moreover, the z-score in experiment [20] was 0.432.

Take `COC(=O)C(CC#Cc1ccc2c(c1)[C@]1(C(=O)N2)[C@H](C(=O)N2CCN(c3ncccn3)CC2)[C@H]2C(=O)O[C@H](c3ccccc3)[C@H](c3ccccc3)N2[C@@H]1c1ccc(O)cc1)C(=O)OC`: the composite z-score in [1] was 0.923; in experiment [6], 2.27; in experiment [7], 1.39; in the experiment with Torsin-1A (Homo sapiens) [8] it was 0.662; in the experiment with Torsin-1A (Homo sapiens) [9] it was 1.12; in [10], 1.04. Further, the composite z-score in [12] came to 1.93. The z-score is -3.7 (inactive) in experiment [2]; -0.58 (inactive) in experiment [3]; -0.0515 (inactive) in [4]; 0.0989 (inactive) in experiment [5]; -0.442 (inactive) in experiment [11]; 1.85 (inactive) in experiment [13]. Moreover, the z-score in experiment [14] was 0.89 (inactive); in experiment [15], 0.804 (inactive); in experiment [16], 0.0729 (inactive); in experiment [17], -0.339; in experiment [18], 1.52 (inactive); in experiment [19], -0.566 (inactive). The z-score in experiment [20] came out at 0.665.

Consider `CCCNC(=O)[C@@]1(Sc2ccc(C)cc2)CC(=O)N(Cc2cc(C(F)(F)F)cc(C(F)(F)F)c2)[C@@H]1c1ccc(CO)cc1`, for which the composite z-score in experiment [1] is -0.139; in experiment [6] it was -1.08; in experiment [7], -0.0963; in the experiment with Torsin-1A (Homo sapiens) [8], -0.11; in the experiment with Torsin-1A (Homo sapiens) [9] it was -0.155; in experiment [10], -0.0508. Besides, the composite z-score in experiment [12] is -0.193. The z-score was -4.41 (inactive) in experiment [2]; 0.503 (inactive) in experiment [3]; -0.554 (inactive) in [4]; 0.448 (inactive) in experiment [5]; 1.63 (inactive) in experiment [11]; 2.74 (inactive) in experiment [13]. The z-score in experiment [14] is 0.285 (inactive); in experiment [15], 0.25 (inactive); in experiment [16] it was -1.15 (inactive); in experiment [17], 2.9; in [18] it was 0.584 (inactive); in experiment [19], -0.589 (inactive). Besides, in [20], the z-score worked out at 0.207.

For `CC(C)c1ccc(NN2C(C(O)C(C)c3ccccc3)C=CC3C(=O)N(c4ccccc4)C(=O)C32)cc1` (stereo not given), the composite z-score in [1] worked out at 0.981; in [6] it was 2.11; in experiment [7], 0.864; with Torsin-1A (Homo sapiens) [8] it was 0.326; with Torsin-1A (Homo sapiens) [9], 1.12; in experiment [10] it was 0.461. The compound further registered a composite z-score in experiment [12] of 1.24. For the same compound, the z-score is 0.0469 (inactive) in experiment [2]; -0.692 (inactive) in experiment [3]; 0.619 (inactive) in experiment [4]; 0.939 (inactive) in experiment [5]; -1.78 (inactive) in experiment [11]; 0.187 (inactive) in experiment [13]. Besides, the z-score in experiment [14] was 0.433 (inactive); in [15] it was 0.215 (inactive); in experiment [16], 0.998 (inactive); in experiment [17], -1.44; in experiment [18] it was -0.818 (inactive); in [19], -2.63 (inactive). The z-score in experiment [20] was -4.03.
